# PubChem BioAssay (NCATS)
# Several values for one entry are separate records, joined by “and”; a condition that tells them apart may be missing. Identical values can stand only once. Inconclusive results are not listed. Where a call stands in place of a potency, no number is given. Values without a mark were called inactive. Activity calls are given as the source filed them. Calls follow the shape of the dose curve; as a rule, active = well fitted cell-killing curve with a large enough effect; inconclusive = small, poorly fitted or top-dose-only effect; inactive = flat fitted curve, though single readings scatter.
# Test: qHTS of pediatric cancer cell lines to identify multiple opportunities for drug repurposing: Primary screen for DAOY cells (AID 1347090); also: nearly all actives have a fitted effect of over 55% in size
# Conditions: DAOY medulloblastoma viability, CellTiter-Glo luminescence, 48 h; series mostly up to 46 µM; activity change, negative = cytotoxic: at the top concentration
# From the text: Drug repurposing or repositioning has been offered as a strategy for drug development in oncology programs. This approach has special potential for childhood cancers and other rare or orphan diseases, where the expected return on new drug development has been a disincentive to pharmaceuticals.
# In this project we exploit the poly-pharmacology of drugs to discover new indications via phenotypic screening of a panel of 19 well-characterized cell lines derived from solid tumors seen in children and adolescents. The goal is to identify approved drugs with previously unrecognized anticancer properties that has the potential to reveal new mechanisms and biological processes involved in carcinogenesis or drug resistance. We employed a titration-based paradigm (quantitative high-throughput screening or qHTS), where all compounds were tested at multiple concentrations for their effect on cell viability. Concentration-response curves (CRCs) were derived directly from the primary screen, and both potency and efficacy values were used to identify compounds with robust bioactivity profiles. We screened the NIH Chemical Genomics Center (NCGC) Pharmaceutical Collection (NPC) and Mechanism Interrogation Plate (MIPE) small molecule collections of approved and investigational compounds against these cell lines; and measured metabolically active cells after 48 hours of compound treatment as a proxy for cell viability.
# Assay Submitter: Nathalia J. Martinez, National Center for Advancing Translational Sciences, National Institutes of Health, Rockville, MD, USA; email: natalia.martinez@nih.gov
# [1] Shen, M et al. Quantitative high-throughput phenotypic screening of pediatric cancer cell lines identifies multiple opportunities for drug repurposing. Oncotarget 2017 Dec 19;9(4):4758-4772. PMID 29435139.
# The cells were obtained from University of North Carolina (UNC), Pediatric Preclinical Testing Program (PPT), and Coriell Institute (CI).
# qHTS cell viability assay:
# Cells were assayed in growth media at a density of 500-1,000 cells/well. Five microliters of cells were dispensed into 1,536-well, white, solid-bottom, TC-treated plates (Greiner Bio One) using a multidrop dispenser and incubated at 37 degrees C, 5% CO2, under a humidified atmosphere for 5 hours. Twenty-three nanoliters of compounds and controls (neutral control DMSO or positive control bortezomib at final concentration of 2.3 µM) were subsequently transferred by Kalypsys pintool. For primary screens, the MIPE collection was tested at 11-point dilutions (final concentrations range from 0.78 nM to 46 µM) and the NPC collection at 8-point dilutions (final concentrations range from 0.59 nM to 46 µM). Compounds tested in follow-up screens were assayed at 11-point dilutions. Cells were incubated for 48 hours, followed by addition of 3 uL of CellTiter-Glo (Promega). After a 15 min incubation at room temperature, samples were analyzed for luminescence intensity using a ViewLux High-throughput CCD imager equipped with clear filters.
# Potency is read from the fitted curve at half-maximal effect.
SMILES,Potency,"activity change, negative = cytotoxic"
CC(COc1ccccc1)N(CCCl)Cc1ccccc1 (stereo not given),inactive,
Clc1ccc2nsnc2c1NC1=NCCN1,inactive,
CCOC(=O)c1ncn2c1CN(C)C(=O)c1cc(F)ccc1-2,inactive,
CN(C)CCOC(c1ccccc1)c1ccccc1,,6.97%
CC(=O)OCC(CCn1cnc2cnc(N)nc21)COC(C)=O,inactive,
Cn1c(=O)c2[nH]cnc2n(C)c1=O,inactive,
Nc1c2c(nc3ccccc13)CCCC2,inactive,
CN(C)c1nc(N(C)C)nc(N(C)C)n1,inactive,
NS(=O)(=O)c1cc2c(cc1Cl)NCNS2(=O)=O,,16.3%
Nc1nnc(-c2cccc(Cl)c2Cl)c(N)n1,,-6.02%
COc1ccccc1OCCNCC(O)COc1cccc2[nH]c3ccccc3c12 (stereo not given),inactive,
CC(C)(C)C(=O)Oc1ccc(S(=O)(=O)Nc2ccccc2C(=O)NCC(=O)O)cc1,inactive,
COc1nc(C)nc(Cl)c1NC1=NCCN1,inactive,
CN1CCN(C2=Nc3cc(Cl)ccc3Nc3ccccc32)CC1,inactive,
O=C1N(c2ccccc2)c2ccccc2C1(Cc1ccncc1)Cc1ccncc1,inactive,
CC[C@@]1(O)C(=O)OCc2c1cc1n(c2=O)Cc2cc3c(CN(C)C)c(O)ccc3nc2-1,53.1 nM (active) and 296 nM (active),
NCCCCCC(=O)O,inactive,
O=c1[nH]cc(F)c(=O)[nH]1,inactive,
CN(CCOc1ccc(NS(C)(=O)=O)cc1)CCc1ccc(NS(C)(=O)=O)cc1,inactive,
CN(C)CCC=C1c2ccccc2C=Cc2ccccc21,inactive,

SMILES,Potency,"activity change, negative = cytotoxic"
Cn1c(=O)c2c(ncn2C)n(C)c1=O,inactive,
CC[N+](CC)(CC)CCOc1cccc(OCC[N+](CC)(CC)CC)c1OCC[N+](CC)(CC)CC,inactive,
Cc1cnc(C(=O)NCCc2ccc(S(=O)(=O)NC(=O)NC3CCCCC3)cc2)cn1,inactive,
Cc1cn([C@H]2C[C@H](N=[N+]=[N-])[C@@H](CO)O2)c(=O)[nH]c1=O,inactive,
COc1cc2c(c(OC)c1OC)-c1ccc(OC)c(=O)cc1[C@@H](NC(C)=O)CC2,8.4 nM (active),
CCC1(C)CC(=O)NC1=O (stereo not given),inactive,
Fc1ccc([C@@H]2CCNC[C@H]2COc2ccc3c(c2)OCO3)cc1,inactive,
CC1(C)O[C@H]2CC(=O)OC[C@]23[C@H]2CC[C@@]4(C)[C@H](c5ccoc5)OC(=O)[C@H]5O[C@]54[C@]2(C)C(=O)C[C@@H]13,inactive,
CN(Cc1cnc2nc(N)nc(N)c2n1)c1ccc(C(=O)N[C@@H](CCC(=O)O)C(=O)O)cc1,26.6 nM (active),
OCCN1CCN(CCCN2c3ccccc3Sc3ccc(C(F)(F)F)cc32)CC1,,-14.4%
COc1ccc2[nH]cc(CCNC(C)=O)c2c1,,4.91%
C[C@](N)(Cc1ccc(O)c(O)c1)C(=O)O,,5.56%
NC(=O)NO,,5.28%
O=C(c1ccc(F)cc1)C1CCN(CCn2c(=O)[nH]c3ccccc3c2=O)CC1,inactive,
CC(CCc1ccc(O)cc1)NCCc1ccc(O)c(O)c1 (stereo not given),,-12.2%
COc1cc2nc(N(C)CCCNC(=O)C3CCCO3)nc(N)c2cc1OC (stereo not given),inactive,
NC(CO)C(=O)NNCc1ccc(O)c(O)c1O (stereo not given),inactive,
Cc1cc(C(C)(C)C)c(O)c(C)c1CC1=NCCN1,inactive,
NC12CC3CC(CC(C3)C1)C2,,12.2%
O=C1Cc2cc(CCN3CCN(c4nsc5ccccc45)CC3)c(Cl)cc2N1,inactive,
